Measurements reported in article PMC7862700, “An all-to-all approach to the identification of sequence-specific readers for epigenetic DNA modifications on cytosine”.

What was measured:
Test in all cases: DAPPL (digital affinity profiling via proximity ligation, sequencing); 10 mM Tris-HCl pH 7.5, 50 mM NaCl, 1 mM DTT, 4% glycerol, room temperature, 30 min; GST-TFs on glutathione beads, 16-mer random dsDNA library, 0.1% formaldehyde crosslink after washing; high values mean tight binding
Conditions in all cases: protein: recombinant; tags: N-terminal GST; dsDNA, one strand shown
ETV2 = molecular target: T1, ETV2 (Homo sapiens, UniProt O00321 1-342)
T1 sequence: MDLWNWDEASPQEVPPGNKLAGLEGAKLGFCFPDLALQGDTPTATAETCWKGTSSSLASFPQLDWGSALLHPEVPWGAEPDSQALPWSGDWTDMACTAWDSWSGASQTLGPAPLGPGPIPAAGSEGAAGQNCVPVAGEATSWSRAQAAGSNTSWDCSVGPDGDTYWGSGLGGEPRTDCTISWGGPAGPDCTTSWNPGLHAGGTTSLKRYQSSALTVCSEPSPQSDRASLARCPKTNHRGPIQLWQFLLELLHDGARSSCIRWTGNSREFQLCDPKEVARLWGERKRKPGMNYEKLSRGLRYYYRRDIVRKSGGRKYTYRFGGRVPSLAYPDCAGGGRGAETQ
Procedure, shortened: (§1)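 Human transcription factors fused to GST were expressed in yeast, captured on glutathione beads, given DNA barcodes and pooled with a GST-only negative control. Pools were incubated with 200 nmole of a 16-mer random double-stranded DNA library in Tris/NaCl/DTT/glycerol buffer at room temperature for 30 min. They were then washed, crosslinked with 0.1% formaldehyde, proximity-ligated (BsaI/T4 ligase, 1 h, 37 °C), PCR-amplified and sequenced on an Illumina NextSeq500. Binding signal is each 6-mer's read frequency for a factor divided by its frequency for the GST control.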

ELF3 = molecular target: T2, ELF3 (Homo sapiens, UniProt P78545 1-371)
T2 sequence: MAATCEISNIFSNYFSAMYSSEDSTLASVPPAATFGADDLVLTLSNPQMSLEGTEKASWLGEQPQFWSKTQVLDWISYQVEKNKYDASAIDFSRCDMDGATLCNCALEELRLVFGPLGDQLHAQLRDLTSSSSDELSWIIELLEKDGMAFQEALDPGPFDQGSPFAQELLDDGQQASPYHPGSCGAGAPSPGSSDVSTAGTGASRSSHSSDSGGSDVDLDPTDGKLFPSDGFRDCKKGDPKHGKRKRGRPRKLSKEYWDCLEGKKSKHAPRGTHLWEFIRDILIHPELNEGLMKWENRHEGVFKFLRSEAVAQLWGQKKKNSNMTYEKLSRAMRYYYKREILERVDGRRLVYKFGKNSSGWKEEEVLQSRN
Procedure, shortened: as §1

ETV1 = ETV1 (Homo sapiens, UniProt P50549 1-477)
Procedure, shortened: as §1

ERF = molecular target: T3, ERF (Homo sapiens, UniProt P50548 1-548)
T3 sequence: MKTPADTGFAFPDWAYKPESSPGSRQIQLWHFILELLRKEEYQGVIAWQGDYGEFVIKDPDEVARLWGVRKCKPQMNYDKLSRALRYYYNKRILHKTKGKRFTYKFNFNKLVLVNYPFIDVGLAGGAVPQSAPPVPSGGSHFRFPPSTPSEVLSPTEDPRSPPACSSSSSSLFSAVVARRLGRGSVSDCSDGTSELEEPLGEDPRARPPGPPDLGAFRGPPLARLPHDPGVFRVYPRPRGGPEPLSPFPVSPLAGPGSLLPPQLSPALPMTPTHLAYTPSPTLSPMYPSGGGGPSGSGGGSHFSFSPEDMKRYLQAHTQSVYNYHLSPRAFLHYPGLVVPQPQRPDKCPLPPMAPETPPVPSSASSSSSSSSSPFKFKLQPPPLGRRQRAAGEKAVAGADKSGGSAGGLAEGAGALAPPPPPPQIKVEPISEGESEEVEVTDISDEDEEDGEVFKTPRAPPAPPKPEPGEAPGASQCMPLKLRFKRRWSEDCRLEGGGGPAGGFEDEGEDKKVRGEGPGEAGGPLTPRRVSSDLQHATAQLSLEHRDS
Procedure, shortened: as §1

ETV3L = molecular target: T4, ETV3L (Homo sapiens, UniProt Q6ZN32 1-361)
T4 sequence: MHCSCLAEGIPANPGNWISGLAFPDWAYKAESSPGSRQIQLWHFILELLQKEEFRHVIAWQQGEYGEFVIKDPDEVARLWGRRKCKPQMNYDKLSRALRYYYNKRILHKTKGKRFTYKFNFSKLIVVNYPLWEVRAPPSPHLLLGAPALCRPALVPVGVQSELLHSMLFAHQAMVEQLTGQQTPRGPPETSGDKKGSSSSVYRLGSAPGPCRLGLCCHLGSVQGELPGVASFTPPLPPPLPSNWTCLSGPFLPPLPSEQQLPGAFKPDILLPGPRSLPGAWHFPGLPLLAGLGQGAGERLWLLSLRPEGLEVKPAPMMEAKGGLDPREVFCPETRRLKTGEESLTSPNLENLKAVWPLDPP
Procedure, shortened: as §1

ETS2 = molecular target: T5, ETS2 (Homo sapiens, UniProt P15036 1-469)
T5 sequence: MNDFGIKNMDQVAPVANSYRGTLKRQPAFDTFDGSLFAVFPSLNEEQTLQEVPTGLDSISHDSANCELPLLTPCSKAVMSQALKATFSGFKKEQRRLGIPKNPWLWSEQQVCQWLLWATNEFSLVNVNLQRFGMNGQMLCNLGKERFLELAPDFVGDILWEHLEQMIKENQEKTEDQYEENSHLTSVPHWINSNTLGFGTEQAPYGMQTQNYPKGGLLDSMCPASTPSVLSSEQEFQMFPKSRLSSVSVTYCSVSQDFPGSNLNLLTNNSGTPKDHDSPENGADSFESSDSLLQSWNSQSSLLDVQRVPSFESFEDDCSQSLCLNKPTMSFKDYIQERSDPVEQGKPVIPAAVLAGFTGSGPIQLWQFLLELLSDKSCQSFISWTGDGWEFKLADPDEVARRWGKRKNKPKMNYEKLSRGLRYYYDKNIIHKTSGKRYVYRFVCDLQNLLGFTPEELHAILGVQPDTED
Procedure, shortened: as §1

ETV7 = molecular target: T6, ETV7 (Homo sapiens, UniProt Q9Y603 1-341)
T6 sequence: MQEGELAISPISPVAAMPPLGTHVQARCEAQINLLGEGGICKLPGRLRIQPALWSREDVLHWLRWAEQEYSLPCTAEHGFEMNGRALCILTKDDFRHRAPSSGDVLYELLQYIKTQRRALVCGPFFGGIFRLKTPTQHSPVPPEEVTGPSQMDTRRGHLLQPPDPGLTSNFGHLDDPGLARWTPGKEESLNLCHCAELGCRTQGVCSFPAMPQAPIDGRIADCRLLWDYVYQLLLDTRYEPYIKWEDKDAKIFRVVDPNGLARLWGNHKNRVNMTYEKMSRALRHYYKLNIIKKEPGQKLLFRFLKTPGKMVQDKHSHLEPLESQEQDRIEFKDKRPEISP
Procedure, shortened: as §1

ETV3 = molecular target: T7, ETV3 (Homo sapiens, UniProt P41162-2 1-143)
T7 sequence: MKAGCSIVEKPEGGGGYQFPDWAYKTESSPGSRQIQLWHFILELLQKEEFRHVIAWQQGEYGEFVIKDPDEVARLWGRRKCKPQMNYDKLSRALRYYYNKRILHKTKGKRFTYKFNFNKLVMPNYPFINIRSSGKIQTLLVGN
Procedure, shortened: as §1

ETV6 = ETV6 (Homo sapiens, UniProt P41212 1-452)
Procedure, shortened: as §1

Chain of ETV6 (P41212 whole entry): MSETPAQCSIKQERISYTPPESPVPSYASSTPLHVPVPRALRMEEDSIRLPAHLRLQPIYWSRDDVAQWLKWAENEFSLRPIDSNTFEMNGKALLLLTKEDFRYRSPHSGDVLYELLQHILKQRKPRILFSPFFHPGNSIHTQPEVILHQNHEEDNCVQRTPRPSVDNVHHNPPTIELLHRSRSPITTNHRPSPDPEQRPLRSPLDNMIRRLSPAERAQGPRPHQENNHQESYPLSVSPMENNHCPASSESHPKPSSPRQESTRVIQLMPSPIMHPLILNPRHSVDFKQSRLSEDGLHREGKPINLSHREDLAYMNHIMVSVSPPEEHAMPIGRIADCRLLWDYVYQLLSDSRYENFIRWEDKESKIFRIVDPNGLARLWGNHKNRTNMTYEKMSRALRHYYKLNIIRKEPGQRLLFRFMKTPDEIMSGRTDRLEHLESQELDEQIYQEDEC
Chain of ETV1 (P50549 whole entry): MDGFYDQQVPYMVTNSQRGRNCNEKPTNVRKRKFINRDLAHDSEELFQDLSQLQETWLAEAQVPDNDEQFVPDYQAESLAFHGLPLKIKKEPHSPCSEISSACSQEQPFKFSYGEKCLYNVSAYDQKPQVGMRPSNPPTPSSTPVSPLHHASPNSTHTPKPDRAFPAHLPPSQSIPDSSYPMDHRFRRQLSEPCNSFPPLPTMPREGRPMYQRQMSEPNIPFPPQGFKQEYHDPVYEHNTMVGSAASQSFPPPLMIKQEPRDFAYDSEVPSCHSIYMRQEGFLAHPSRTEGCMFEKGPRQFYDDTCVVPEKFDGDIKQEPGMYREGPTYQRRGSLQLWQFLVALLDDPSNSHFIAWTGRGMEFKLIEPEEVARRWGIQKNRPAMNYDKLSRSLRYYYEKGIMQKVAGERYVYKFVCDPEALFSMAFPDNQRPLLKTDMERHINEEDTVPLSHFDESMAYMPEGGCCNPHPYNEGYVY

## TCAATC
ETV2
  binding signal: 1.13 fold enrichment (6-mer frequency, TF over GST control)
ELF3
  binding signal: 1.09 fold enrichment (6-mer frequency, TF over GST control)
ETV1
  binding signal: 1.04 fold enrichment (6-mer frequency, TF over GST control)
ERF
  binding signal: 1.09 fold enrichment (6-mer frequency, TF over GST control)
ETV3L
  binding signal: 1.05 fold enrichment (6-mer frequency, TF over GST control)
ETS2
  binding signal: 1.04 fold enrichment (6-mer frequency, TF over GST control)
ETV7
  binding signal: 1.01 fold enrichment (6-mer frequency, TF over GST control)
ETV3
  binding signal: 1.01 fold enrichment (6-mer frequency, TF over GST control)
ETV6
  binding signal: 1.06 fold enrichment (6-mer frequency, TF over GST control)
